Rin1 Abl inh = inhibitors of Rin1-Abl protein binding, primary screen, biochemical, TR-FRET | Tyrosine-protein kinase ABL1 (Homo sapiens) + Ras and Rab interactor 1 (Homo sapiens), … | 360,000 compounds, 0.4% hits | AID 588664, 2011 | inhibition, % at 7.35 µM; in the data active means inhibition above about 5%, passing the limit was not always enough
Target sequence (P00519 whole entry, looked up): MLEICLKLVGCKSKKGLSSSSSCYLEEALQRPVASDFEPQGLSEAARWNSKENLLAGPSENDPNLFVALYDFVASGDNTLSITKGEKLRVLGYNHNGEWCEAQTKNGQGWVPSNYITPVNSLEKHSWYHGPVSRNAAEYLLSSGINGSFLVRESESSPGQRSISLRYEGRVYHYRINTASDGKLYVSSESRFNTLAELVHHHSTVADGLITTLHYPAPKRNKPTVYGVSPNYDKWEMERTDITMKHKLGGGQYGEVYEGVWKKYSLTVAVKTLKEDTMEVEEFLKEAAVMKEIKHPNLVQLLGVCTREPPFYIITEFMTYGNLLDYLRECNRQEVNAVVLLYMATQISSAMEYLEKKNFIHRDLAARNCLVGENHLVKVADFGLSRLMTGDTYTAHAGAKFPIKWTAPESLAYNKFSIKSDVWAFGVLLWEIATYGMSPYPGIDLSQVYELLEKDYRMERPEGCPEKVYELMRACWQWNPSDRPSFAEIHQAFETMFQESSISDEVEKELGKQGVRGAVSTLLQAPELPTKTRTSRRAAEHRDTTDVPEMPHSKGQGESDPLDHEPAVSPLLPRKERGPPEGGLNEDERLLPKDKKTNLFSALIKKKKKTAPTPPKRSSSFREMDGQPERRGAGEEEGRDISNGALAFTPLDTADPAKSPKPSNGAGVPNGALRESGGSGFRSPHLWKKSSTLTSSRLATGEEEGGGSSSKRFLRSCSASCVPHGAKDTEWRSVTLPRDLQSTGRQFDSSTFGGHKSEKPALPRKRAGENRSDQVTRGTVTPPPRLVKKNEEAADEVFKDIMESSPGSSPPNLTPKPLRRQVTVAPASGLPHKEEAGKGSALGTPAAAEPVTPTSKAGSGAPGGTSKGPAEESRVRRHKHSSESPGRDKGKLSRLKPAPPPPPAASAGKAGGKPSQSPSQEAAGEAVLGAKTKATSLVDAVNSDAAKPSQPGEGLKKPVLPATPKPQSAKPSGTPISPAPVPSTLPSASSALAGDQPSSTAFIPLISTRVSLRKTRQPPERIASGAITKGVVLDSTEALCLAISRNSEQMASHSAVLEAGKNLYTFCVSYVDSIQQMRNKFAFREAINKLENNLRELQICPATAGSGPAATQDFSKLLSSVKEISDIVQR
Target sequence (Q13671 whole entry, looked up): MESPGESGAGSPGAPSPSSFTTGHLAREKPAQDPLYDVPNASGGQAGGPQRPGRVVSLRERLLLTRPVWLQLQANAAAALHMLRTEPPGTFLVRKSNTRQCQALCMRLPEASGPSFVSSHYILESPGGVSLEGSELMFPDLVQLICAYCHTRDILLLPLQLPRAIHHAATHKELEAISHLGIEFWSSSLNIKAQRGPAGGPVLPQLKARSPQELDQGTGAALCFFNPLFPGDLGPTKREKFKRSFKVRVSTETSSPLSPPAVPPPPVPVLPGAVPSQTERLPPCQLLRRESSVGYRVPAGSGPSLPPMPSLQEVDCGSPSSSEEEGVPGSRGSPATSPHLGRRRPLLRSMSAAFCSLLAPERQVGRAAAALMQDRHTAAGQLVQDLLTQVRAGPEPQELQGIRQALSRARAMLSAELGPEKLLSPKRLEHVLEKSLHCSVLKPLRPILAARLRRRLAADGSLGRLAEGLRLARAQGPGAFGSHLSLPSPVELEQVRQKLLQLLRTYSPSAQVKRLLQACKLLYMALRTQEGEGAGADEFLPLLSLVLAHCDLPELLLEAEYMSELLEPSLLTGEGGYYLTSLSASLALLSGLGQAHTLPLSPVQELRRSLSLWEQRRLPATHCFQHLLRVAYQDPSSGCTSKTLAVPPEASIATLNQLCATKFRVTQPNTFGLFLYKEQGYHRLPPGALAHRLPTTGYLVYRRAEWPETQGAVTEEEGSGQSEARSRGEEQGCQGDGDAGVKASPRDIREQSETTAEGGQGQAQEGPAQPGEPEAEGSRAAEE
IDE cell activ = human IDE activators in live cells, primary screen, fluorescence polarization, HEK cells, FAbeta-B substrate; FAbeta-B cleavage; 0% vehicle, 100% cell-free pure enzyme wells; activation, % at 5.96 µM; 340,000 compounds, 0.073% hits; Insulin-degrading enzyme (Homo sapiens), P14735;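 active means activation above the mean of all tested compounds plus 3 SD, set per screening campaign, cut at about 17% in these data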
Rpn11 block = Rpn11 (PSMD14) deubiquitinase inhibitors, primary screen, biochemical, fluorescence polarization, uHTS; 26S proteasome non-ATPase regulatory subunit 14 (Homo sapiens), O00487; human 26S proteasome, Ub4-pepOG fluorescence polarization; 20S core pre-blocked with epoxomicin; inhibition, % at 20 µM; 360,000 compounds, 0.59% hits; AID 588493, 2011;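 active means inhibition at 20 µM, scaled to each plate's controls, above about 33%, limit read from the data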
Calb FLC = C. albicans growth inhibition with fluconazole, primary screen, CaCi-2 strain, Alamar Blue fluorescence | 300,000 compounds, 0.57% hits | growth inhibition, % (test concentration not listed) | C. albicans CaCi-2 (fluconazole-resistant clinical isolate) + fluconazole, 48 h;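 active means growth inhibition above about 58% in most replicates, limit read from the data, passing the limit was not always enough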;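 further: all wells also contain fluconazole at 8 µg/ml as a sub-toxic cotreatment; 0% = median of DMSO wells and 100% = median of geldanamycin control wells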
IDE inh = human IDE inhibitors in live cells, primary screen, fluorescence polarization, HEK cells, FAbetaB substrate | FAbetaB cleavage | 320,000 compounds, 0.41% hits | inhibition, % at 5.59 µM | Insulin-degrading enzyme (Homo sapiens), P14735;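 active means percent inhibition above the average of all tested compounds plus 3 SD, set per screening campaign, cut at about 16% in these data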;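 further: IDE supplied by intact live HEK cells; FP after avidin binding of uncleaved biotin substrate so inhibition keeps polarization high; 0% = DMSO wells and 100% = 60 µM reference IDE inhibitor Ii1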
TPT1 inh = Candida albicans TPT1 enzyme inhibitors, primary screen, biochemical, fluorescence polarization; AID 1962, 2009; inhibition, % at 5 µM; recombinant caTPT1, FP RNA substrate dephosphorylation; 300,000 compounds, 0.81% hits; tRNA 2'-phosphotransferase TPT1 (Candida albicans SC5314);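 active means inhibition above the mean of all tested compounds plus 3 SD, set per screening campaign, cut at about 24% in these data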;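 further: plate controls were DMSO alone for no effect and ferristatin control at 100 nM for full effect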
TPT1 inh confirm = Candida albicans TPT1 inhibitors, confirmation, biochemical, fluorescence polarization, triplicate. shares compounds with TPT1 inh. recombinant caTPT1, RNase T1 coupled. inhibition, % at 5 µM. 2,400 compounds, 74% hits. AID 2149, 2009;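 active means inhibition above the primary screen limit, the mean inhibition of all tested compounds plus 3 SD, cut at about 25% in these data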
RNase T1 counter = RNase T1 inhibitors, counter-screen for TPT1 inhibitor project, biochemical, fluorescence polarization; inhibition, % at 5 µM; shares compounds with TPT1 inh; 2,400 compounds, 83% hits; RNase T1 cleavage, 1536-well;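 active means inhibition above the solvent-only control well mean plus 3 SD, limit set per screening run, cut at about 23% in these data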;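 further: plate controls were DMSO wells with enzyme for no effect and wells without RNase T1 for full effect; inhibitors block cleavage so intact labeled substrate keeps polarization high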
IDE cell inh cf = human IDE inhibitors in live cells, confirmation, fluorescence polarization, HEK cells, FAbetaB substrate. shares compounds with IDE inh. FAbetaB cleavage. inhibition, % at 5.59 µM. 1,200 compounds, 51% hits;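 active means mean inhibition across triplicate wells above the cutoff set by the earlier primary insulin-degrading enzyme screen, cut at about 16% in these data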;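 further: 0% = DMSO wells and 100% = 60 µM reference IDE inhibitor Ii1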
HEK cytotox = cytotoxicity in HEK cells, cytotoxicity control for IDE inhibitor project, cell-based, luminescence | AID 449730, 2010 | 1,200 compounds, 28% hits | inhibition, % at 5.59 µM | shares compounds with IDE inh | HEK293 cytotoxicity, ATP luminescence; in the data active means inhibition above about 22%;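 further: 0% = vehicle wells and 100% = reference cytotoxic drug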
* marks the source's active call; other numbers are inactive results; ? = inconclusive; · = not tested or not shown; + = active, no number. Compounds with a hit are over-represented: about 2.3% of the library has one in this group of screens.

SMILES | Rin1 Abl inh | IDE cell activ | Rpn11 block | Calb FLC | IDE inh | TPT1 inh | TPT1 inh confirm | RNase T1 counter | IDE cell inh cf | HEK cytotox
O=C(O)c1ccccc1N/N=C/c1c(Sc2nnnn2-c2ccccc2)nc2ccccn2c1=O | -4 | -137 | · | ? | 69* | 68* | 19 | 31* | 43* | 7
CSc1ccc(CN(C)C(=O)CNC(=O)c2ccc3c(c2)OCO3)cc1 | 1 | 0 | 8 | -2 | 11 | 9 | · | · | · | ·
Cc1cc(NC(=O)CO/N=C/c2ccc3c(c2)OCO3)ccc1Br | 1 | 4 | 0 | -11 | -4 | 2 | · | · | · | ·
O=C(N/N=C/c1c(O)ccc2ccccc12)c1ccc(Br)o1 | 1 | -91 | 37 | -4 | 99* | 39* | 51* | 56* | 142* | 102*
CCN(CC)c1ccc2cc(C=O)c(=O)oc2c1 | -44 | -69 | · | 5 | 91* | 121* | 102* | 101* | 67* | 12
CC(=O)N/N=C/c1ccccc1OCCOc1cccc(C)c1 | -2 | -3 | 1 | 19 | 2 | -2 | · | · | · | ·
Nc1c(C(=O)Nc2ccc(S(=O)(=O)N3CCCC3)cc2)sc2nc3cc4c(cc3cc12)CCC4 | -5 | -10 | 20 | 6 | 12 | 39* | 25* | 34* | · | ·
O=C1NC(=S)N(C(=O)c2ccc(F)cc2)/C1=C/c1ccccc1 | -2 | -24 | · | -1 | 28* | 110* | 108* | 116* | 32* | 13
Cc1cc(/C=C2\NC(=S)N(C)C2=O)ccc1N1CCCC1 | -5 | -115 | · | 16 | 88* | 137* | 128* | 122* | 96* | 21
CCCN1C(=O)/C(=C/c2ccc(N3CCCC3)c(C)c2)NC1=S | -4 | -110 | · | 1 | 95* | 134* | 139* | 130* | 128* | 27*
Cn1nccc1C(=O)N/N=C/c1c(O)ccc2ccccc12 | -8 | -17 | 23 | 0 | 16* | 37* | 44* | 49* | 22* | 111*
N#Cc1cc(C(=O)c2cc(F)ccc2O)cn(-c2nccs2)c1=O | -4 | -43 | · | -3 | 33* | 55* | 57* | 67* | 67* | 13
CCCn1c(/C=C/c2ccco2)nc2ccccc21 | -1 | -3 | 19 | 12 | 2 | 25* | 38* | 51* | · | ·
CCCCn1c(N)c(N(CCOC)C(=O)c2oc3c(Cl)cccc3c2C)c(=O)[nH]c1=O | -2 | · | -4 | · | · | · | · | · | · | ·
CC(C)(C)C(=O)N(Cc1nc2ccccc2c(=O)[nH]1)Cc1cccs1 | 4 | 2 | -4 | -24 | 4 | 2 | · | · | · | ·
O=C1CCc2cc(NS(=O)(=O)c3ccc(Br)cc3)cc3c2N1CC3 | -1 | -2 | -11 | 0 | 3 | -3 | · | · | · | ·
O=c1/c(=C\c2cc([N+](=O)[O-])cc([N+](=O)[O-])c2O)sc2nc3ccccc3n12 | 4 | -6 | · | · | 16* | 91* | 91* | 93* | 20* | 6
c1ccc(-c2cn3nc(-c4ccccc4)c(-c4ccccc4)nc3n2)cc1 | 0 | 3 | -11 | 27 | -4 | 34* | 44* | 51* | · | ·
N#C/C(=C/c1ccc(-c2ccc(S(N)(=O)=O)cc2)o1)c1nc2ccccc2s1 | -5 | -48 | · | · | 40* | 73* | 41* | 50* | 78* | 24*
Cc1ccc2c(c1)N(CC(=O)NC1CCCC(C)C1C)C(=O)c1cccnc1O2 (configuration not stated) | -1 | 1 | -6 | -7 | 2 | -2 | · | · | · | ·
Cc1cc(NC(=O)NC(=O)c2cccc(OC(F)(F)C(F)F)c2)n[nH]1 | -3 | 1 | -5 | 4 | 1 | 0 | · | · | · | ·
COc1cc(OC)c(OC)cc1/C=C/C(=O)c1ccc(NS(=O)(=O)c2ccc(C)cc2)cc1 | 0 | -12 | · | 24 | 13 | 78* | 86* | 95* | · | ·
COc1ccc(C(=O)N/C(=C\c2cccs2)C(=O)N2CCN(C)CC2)cc1OC | 0 | 0 | 0 | -14 | -1 | 2 | · | · | · | ·
CCOC1=C2[C@@H](CN(S(=O)(=O)c3ccc(C)cc3)[C@H]2c2ccccc2F)[C@H]2C(=O)N(CC)C(=O)[C@H]2C1 | 2 | · | 0 | · | · | · | · | · | · | ·
CCN(CC)c1ccc2cc(-c3nnc(-c4ccncc4)o3)c(=O)oc2c1 | -25 | -146 | · | · | · | · | · | · | · | ·
SMILES | Rin1 Abl inh | IDE cell activ | Rpn11 block | Calb FLC | IDE inh | TPT1 inh | TPT1 inh confirm | RNase T1 counter | IDE cell inh cf | HEK cytotox
CCCN1C(=O)/C(=C/c2ccc(N3CCOCC3)cc2)NC1=S | 0 | -25 | · | -6 | 16* | 138* | 143* | 139* | 31* | 17
CCN(CC)c1ccc(/C=C2\CCC(/C=N/NC(=O)c3ccc(=O)n(C)c3)=C2N2CCOCC2)cc1 | 8 | -20 | · | 8 | 25* | 117* | 113* | 112* | 57* | 6
CSc1cccc(NC(=O)C2CCCN(c3ncnc4c3nc3n4CCCCC3)C2)c1 (configuration not stated) | -1 | -17 | 4 | -14 | 14 | -1 | · | · | · | ·
O=C1CSc2ccc(S(=O)(=O)N3CCN(c4ccccc4)CC3)cc2N1 | 1 | -3 | -6 | -1 | -5 | 2 | · | · | · | ·
COc1ccccc1N1CCN(C2CCCN(C(=O)CCc3cnn(C)c3)C2)CC1 (configuration not stated) | 2 | 6 | -7 | 13 | 3 | -3 | · | · | · | ·
Cc1ccc(NC(=O)CCS(=O)(=O)c2ccc3c(c2)NC(=O)C(C)S3)nc1 (configuration not stated) | 7 | 1 | -2 | 6 | 2 | -1 | · | · | · | ·
CC1N(C)c2cccc3cccc(c23)N1C | -5 | 5 | 71* | ? | 2 | 32* | 6 | 7 | · | ·
C#CCN1C(=O)S/C(=C/c2cc(C)n(CC)c2C)C1=O | -4 | -2 | 2 | -4 | 1 | -2 | · | · | · | ·
CN1C2CCC1/C(=C/c1cccn1C)C(=O)/C2=C\c1cccn1C | -18 | -43 | · | -8 | 44* | 121* | 123* | 117* | 72* | 19
CCOc1ccc(C(=O)Nc2cccc(C(=O)O)c2)cc1Cl | -1 | 1 | 4 | -4 | -4 | 0 | · | · | · | ·
